Assay results: PubChem BioAssay
Activity calls are given as the source filed them.

Tests used:
[1] = small molecules captured by biotinylated probe aFSTL3 – biochemical, small-molecule microarray, fluorescence 635/667, stem cell growth factor project, primary screen (AID 1064); details: higher = more signal;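 further: measures binding of the biotinylated anti-FSTL3 antibody to printed compounds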
[2] = binders from COS7 lysate, DM2A8 probe, primary screen, torsin A project, cell lysate, small-molecule microarray, fluorescence 635/667 (AID 1065); details: higher = more signal, COS7 lysate expressing mutant human TOR1A
[3] = small molecules captured by biotinylated probe aFGF2 – biochemical, small-molecule microarray, fluorescence 635/667, stem cell growth factor project, primary screen (AID 1067); details: higher = more signal;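 further: measures binding of biotinylated aFGF2 protein to printed compounds on slides; z-score merges feature fluorescence and signal-to-noise across triplicate slides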
[4] = small molecules captured by biotinylated probe aFGF10 – biochemical, small-molecule microarray, fluorescence 635/667, stem cell growth factor project, primary screen (AID 1071); details: higher = more signal;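 further: score merges 667 nm spot intensity and signal to noise from triplicate slides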
[5] = biological target: Neurogenic locus notch homolog protein 2 (Homo sapiens) (UniProt Q04721); assay: small molecules binding Notch2 protein – biochemical, small-molecule microarray, 635 nm fluorescence, stem cell growth factors, primary screen (AID 1073); details: higher = more signal
[6] = biological target: Pro-neuregulin-1, membrane-bound isoform (Homo sapiens) (UniProt Q02297); assay: small molecules binding neuregulin-1 protein – biochemical, small-molecule microarray, fluorescence 635/667, psychiatric disease protein project, primary screen (AID 1075); details: NRG1 binding, 635 nm fluorescence, higher = more signal;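 further: score combines 667 nm spot fluorescence with signal to noise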
Sequence of Pro-neuregulin-1, membrane-bound isoform (Homo sapiens) (Q02297 whole entry, looked up, the tested form may be a part, canonical isoform): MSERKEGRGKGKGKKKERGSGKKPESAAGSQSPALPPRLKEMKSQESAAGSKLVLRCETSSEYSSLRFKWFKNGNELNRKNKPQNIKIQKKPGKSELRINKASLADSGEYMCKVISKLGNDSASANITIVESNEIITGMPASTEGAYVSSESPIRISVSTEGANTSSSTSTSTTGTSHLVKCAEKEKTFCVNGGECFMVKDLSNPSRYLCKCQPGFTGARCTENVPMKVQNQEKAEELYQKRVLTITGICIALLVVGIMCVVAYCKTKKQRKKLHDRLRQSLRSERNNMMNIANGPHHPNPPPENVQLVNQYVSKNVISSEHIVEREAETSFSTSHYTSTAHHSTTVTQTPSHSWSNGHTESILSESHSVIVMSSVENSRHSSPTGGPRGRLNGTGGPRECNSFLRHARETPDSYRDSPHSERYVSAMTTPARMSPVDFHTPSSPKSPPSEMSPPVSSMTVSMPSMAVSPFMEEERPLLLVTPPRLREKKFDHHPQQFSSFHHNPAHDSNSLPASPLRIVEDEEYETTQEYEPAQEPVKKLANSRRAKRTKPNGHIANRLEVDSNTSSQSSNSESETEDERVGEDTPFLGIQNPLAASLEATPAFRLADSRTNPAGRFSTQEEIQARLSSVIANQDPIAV

[7] = test system: Neuregulin-1 EGF-like domain; assay: small molecules binding NRG1 EGF domain – biochemical, small-molecule microarray, 635 nm fluorescence, primary screen (AID 1081); details: higher = more signal;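 further: binding of the protein to compounds printed on small-molecule microarray slides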
[8] = FRG1 expression reporter modulators in myotubes – cell-based, C2C12 myotubes, firefly/Renilla luciferase, luminescence, FRG1 inhibition for FSHD, primary screen (AID 1084); details: FRG1 promoter luciferase, higher = more signal, called active from +8 up or from −8 down
[9] = small molecules captured by biotinylated probe aFST – biochemical, small-molecule microarray, fluorescence 635/667, stem cell growth factor project, primary screen (AID 1086); details: higher = more signal;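 further: score merges 667 nm fluorescence with signal-to-noise of each printed compound spot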
[10] = binders of probe aHhip on microarray, primary screen, stem cell growth factor project, biochemical, small-molecule microarray, fluorescence 635/667 (AID 1087); details: higher = more signal;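 further: score merges spot fluorescence at 667nm with spot signal to noise ratio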
[11] = test system: PRMT1 (protein arginine N-methyltransferase 1); assay: small molecules binding arginine methyltransferase PRMT1 – biochemical, small-molecule microarray, 635 nm fluorescence, primary screen (AID 1088); details: higher = more signal;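 further: binding of Prmt1 protein to compounds spotted on small-molecule microarray slides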
[12] = growth effects on S. cerevisiae YJM789 – YJM789 clinical isolate, OD600, 24 h, basal, primary screen (AID 1089); details: higher = more signal, called active from +8 up or from −8 down;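 further: growth of clinical yeast isolate S. cerevisiae YJM 789 seeded 1000 cells per well; test concentration not given here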
[13] = S. pombe growth modifiers, basal conditions – strain 972, OD600, 24 h, no modulator, primary screen (AID 1090);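 further: basal condition with compound alone and no growth modifier present; test concentration not given here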; details: S. pombe 972 growth, higher = more signal, called active from +8 up or from −8 down
[14] = budding yeast growth modifiers under rapamycin – strain BY4716, OD600, 96 h, primary screen (AID 1091); further: test concentration not given here; details: S. cerevisiae BY4716 + rapamycin, higher = more signal, called active from +8 up or from −8 down
[15] = biological target: Torsin-1A-interacting protein 2 (Homo sapiens) (UniProt Q8NFQ8); assay: small molecules binding lysate-expressed LULL1 – cell lysate, human LULL1 lysate, 635/667 nm fluorescence, primary screen (AID 1092); details: small-molecule microarray, hLULL1 lysate binding, 635 nm fluorescence; higher = more signal;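 further: probe is lysate of COS7 cells overexpressing human LULL1; score merges per-feature 667 nm fluorescence with signal-to-noise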
Sequence of Torsin-1A-interacting protein 2 (Homo sapiens) (Q8NFQ8 whole entry, looked up): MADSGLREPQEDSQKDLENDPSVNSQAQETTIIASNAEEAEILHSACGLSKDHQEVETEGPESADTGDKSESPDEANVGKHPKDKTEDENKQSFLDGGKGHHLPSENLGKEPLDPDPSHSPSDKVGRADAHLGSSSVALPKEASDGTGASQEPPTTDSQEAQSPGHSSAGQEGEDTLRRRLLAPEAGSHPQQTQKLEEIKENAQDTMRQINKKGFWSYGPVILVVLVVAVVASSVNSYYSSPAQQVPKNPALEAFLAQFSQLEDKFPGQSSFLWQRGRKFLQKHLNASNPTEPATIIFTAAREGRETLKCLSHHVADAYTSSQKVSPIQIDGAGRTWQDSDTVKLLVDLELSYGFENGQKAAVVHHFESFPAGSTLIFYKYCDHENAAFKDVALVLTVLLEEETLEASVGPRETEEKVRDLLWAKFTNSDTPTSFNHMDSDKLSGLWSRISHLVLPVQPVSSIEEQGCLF

[16] = optical density change of DRC41 E. coli – strain DRC41, OD650, 24 h, E. coli filamentation project, primary screen (AID 1093);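 further: MC1000 strain lacking acrAB efflux and sulA so SOS filamentation is blocked; test concentration not given here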; details: E. coli DRC41 growth, higher = more signal, called active from +8 up or from −8 down
[17] = probe aLefty2 binding to arrayed compounds – biochemical, biotinylated probe, 635/667 nm fluorescence, primary screen (AID 1094); details: small-molecule microarray, higher = more signal;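 further: score merges spot fluorescence near 667 nm with spot signal-to-noise ratio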
[18] = test system: Noggin (protein binding on small-molecule microarray); assay: small molecules binding Noggin protein – biochemical, 635/667 nm fluorescence, primary screen (AID 1095); details: 635 nm fluorescence, higher = more signal;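 further: score merges 667 nm feature fluorescence with signal to noise over triplicate slides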
[19] = biological target: Neurogenic locus notch homolog protein 3 (Homo sapiens) (UniProt Q9UM47); assay: small molecules binding NOTCH3 protein – biochemical, 635/667 nm fluorescence, primary screen (AID 1096); details: small-molecule microarray, 635 nm fluorescence, higher = more signal
Sequence of Neurogenic locus notch homolog protein 3 (Homo sapiens) (Q9UM47 whole entry, looked up): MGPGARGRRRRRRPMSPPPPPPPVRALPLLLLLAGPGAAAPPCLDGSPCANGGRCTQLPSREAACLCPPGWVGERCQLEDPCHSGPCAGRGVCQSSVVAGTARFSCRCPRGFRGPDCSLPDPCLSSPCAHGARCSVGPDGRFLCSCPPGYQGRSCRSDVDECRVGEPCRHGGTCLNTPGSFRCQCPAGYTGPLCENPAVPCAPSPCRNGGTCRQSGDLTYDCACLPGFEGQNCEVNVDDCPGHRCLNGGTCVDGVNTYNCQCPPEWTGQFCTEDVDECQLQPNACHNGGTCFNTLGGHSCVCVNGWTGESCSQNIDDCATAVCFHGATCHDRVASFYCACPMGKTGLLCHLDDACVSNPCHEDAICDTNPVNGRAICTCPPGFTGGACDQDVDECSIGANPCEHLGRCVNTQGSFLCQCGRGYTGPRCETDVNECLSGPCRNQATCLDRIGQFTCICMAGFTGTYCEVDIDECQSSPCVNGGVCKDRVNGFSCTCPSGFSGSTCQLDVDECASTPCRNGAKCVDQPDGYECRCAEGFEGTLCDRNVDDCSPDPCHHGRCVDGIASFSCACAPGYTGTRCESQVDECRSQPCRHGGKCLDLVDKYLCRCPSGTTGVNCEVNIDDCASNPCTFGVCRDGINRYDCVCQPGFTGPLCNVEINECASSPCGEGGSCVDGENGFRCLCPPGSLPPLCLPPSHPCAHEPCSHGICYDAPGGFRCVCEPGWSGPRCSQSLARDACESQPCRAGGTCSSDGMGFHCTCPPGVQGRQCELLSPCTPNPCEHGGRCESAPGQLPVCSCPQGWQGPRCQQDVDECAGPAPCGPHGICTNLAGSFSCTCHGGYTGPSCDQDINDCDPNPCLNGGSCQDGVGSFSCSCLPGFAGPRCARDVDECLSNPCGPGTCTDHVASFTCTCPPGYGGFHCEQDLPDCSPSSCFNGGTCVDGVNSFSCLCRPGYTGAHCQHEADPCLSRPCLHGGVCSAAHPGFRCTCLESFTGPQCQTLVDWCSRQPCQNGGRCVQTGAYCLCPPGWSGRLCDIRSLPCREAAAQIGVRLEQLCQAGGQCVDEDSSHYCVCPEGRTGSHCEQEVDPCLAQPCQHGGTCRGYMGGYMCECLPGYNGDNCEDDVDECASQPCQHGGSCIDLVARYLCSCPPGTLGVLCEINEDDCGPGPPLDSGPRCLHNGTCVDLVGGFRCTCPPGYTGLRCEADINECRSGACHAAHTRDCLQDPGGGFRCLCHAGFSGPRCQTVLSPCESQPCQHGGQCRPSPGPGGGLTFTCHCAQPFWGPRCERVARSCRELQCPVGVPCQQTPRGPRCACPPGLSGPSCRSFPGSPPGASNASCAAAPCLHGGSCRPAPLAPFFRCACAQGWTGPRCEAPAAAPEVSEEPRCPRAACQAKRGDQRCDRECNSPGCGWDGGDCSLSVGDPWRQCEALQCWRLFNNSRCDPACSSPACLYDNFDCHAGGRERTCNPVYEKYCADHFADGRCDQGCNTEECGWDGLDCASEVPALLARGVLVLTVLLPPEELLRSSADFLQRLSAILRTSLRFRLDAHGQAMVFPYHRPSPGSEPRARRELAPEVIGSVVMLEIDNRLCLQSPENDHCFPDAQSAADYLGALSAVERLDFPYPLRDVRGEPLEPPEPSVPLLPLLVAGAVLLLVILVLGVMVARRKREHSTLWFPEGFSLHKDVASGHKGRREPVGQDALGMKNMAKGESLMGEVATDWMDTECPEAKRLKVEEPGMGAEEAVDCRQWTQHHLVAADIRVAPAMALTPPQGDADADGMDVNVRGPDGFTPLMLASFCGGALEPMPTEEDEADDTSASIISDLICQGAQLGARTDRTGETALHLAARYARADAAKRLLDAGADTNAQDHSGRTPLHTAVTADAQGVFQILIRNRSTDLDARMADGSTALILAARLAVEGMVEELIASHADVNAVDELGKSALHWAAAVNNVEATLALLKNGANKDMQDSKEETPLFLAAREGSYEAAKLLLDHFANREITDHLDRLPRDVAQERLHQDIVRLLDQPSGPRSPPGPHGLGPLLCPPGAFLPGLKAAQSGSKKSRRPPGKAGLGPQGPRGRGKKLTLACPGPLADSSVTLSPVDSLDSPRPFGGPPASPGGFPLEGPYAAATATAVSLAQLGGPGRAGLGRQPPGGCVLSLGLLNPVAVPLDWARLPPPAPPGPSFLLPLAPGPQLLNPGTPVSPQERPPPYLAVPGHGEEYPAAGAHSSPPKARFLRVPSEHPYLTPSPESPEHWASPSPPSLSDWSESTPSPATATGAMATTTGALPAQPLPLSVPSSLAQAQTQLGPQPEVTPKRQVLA

[20] = probe aEGFR binding to arrayed compounds – biochemical, biotinylated probe, 635/667 nm fluorescence, primary screen (AID 1097); details: small-molecule microarray, higher = more signal;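 further: probe is a biotinylated anti-EGFR antibody binding compounds printed on slides; score combines fluorescence near 667 nm and signal to noise of each spot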

Row | Structure (SMILES) | composite z-score [1] | composite z-score [2] | composite z-score [3] | composite z-score [4] | composite z-score [5] | composite z-score [6] | composite z-score [7] | z-score [8] | composite z-score [9] | composite z-score [10] | composite z-score [11] | z-score [12] | z-score [13] | z-score [14] | composite z-score [15] | z-score [16] | composite z-score [17] | composite z-score [18] | composite z-score [19] | composite z-score [20]
1 | C#CCNC(=O)[C@H](Cc1ccccc1)NC(=O)CCC(=O)O | -0.0733 | -0.267 | -0.158 | -0.704 | -1.46 | -0.592 | -0.33 | 0.338 (inactive) | 1.03 | -0.0994 | -1.17 | -0.136 (inactive) | 0.396 (inactive) | 0.0017 (inactive) | -0.906 | -0.361 (inactive) | -0.198 | -0.88 | -0.502 | -0.238
2 | C[C@]1(C(=O)NC2CC2)c2ccccc2C(=O)N(Cc2cc(C(F)(F)F)cc(C(F)(F)F)c2)[C@H]1c1ccc(CO)cc1 | 0.098 | 0.14 | 0.0458 | 0.31 | 1.26 | 0.354 | 1.26 | -0.583 (inactive) | 0.603 | -0.0994 | 1.38 | 0.412 (inactive) | -1.05 (inactive) | -0.0211 (inactive) | 1.32 | 1.08 (inactive) | 0.0868 | 0.829 | 0.967 | -0.0013
3 | COc1ccc(C#Cc2ccc3c(c2)[C@]2(C(=O)N3)[C@H](c3ccccc3OCCO)N3[C@H](c4ccccc4)[C@H](c4ccccc4)OC(=O)[C@H]3[C@@H]2C(=O)O)cc1 | -0.377 | 0.424 | 0.0406 | 1.16 | 1.34 | 1.74 | 1.28 | -0.0646 (inactive) | 0.336 | 0.132 | 1.54 | 3.22 (inactive) | 1.13 (inactive) | 0.629 (inactive) | 3.09 | 0.0706 (inactive) | 0.111 | 1.11 | 1.03 | 0.122
4 | COc1ccc([Si](C)(C)[C@H]2[C@H](CC(=O)N3Cc4ccccc4C[C@H]3CO)O[C@@]3(C(=O)N(Cc4ccc(N5CCC5=O)cc4)c4ccccc43)[C@@H]2C)cc1 | 0.061 | 0.859 | 0.0967 | 0.265 | 0.198 | 1.08 | 1.2 | -4.57 (inactive) | 0.983 | 0.115 | 1.54 | -1.57 (inactive) | 0.52 (inactive) | 0.98 (inactive) | 2.6 | 1.65 (inactive) | 0.148 | 1.57 | 1.14 | 0.0321
5 | COc1ccc(CCNC(=O)[C@@]2(C)c3ccccc3C(=O)N(Cc3cc(F)cc(C(F)(F)F)c3)[C@H]2c2ccc(CO)cc2)cc1 | 0.498 | -0.518 | 0.0046 | -0.23 | 0.146 | 0.499 | 0.969 | -3.42 (inactive) | -0.247 | 0.156 | 0.117 | -0.143 (inactive) | -0.995 (inactive) | 0.882 (inactive) | 2.3 | 0.449 (inactive) | -0.0112 | -0.969 | -0.42 | -0.0549
6 | C[N+](C)(C)CCCC[C@@H]1NC(=O)[C@@H]2C[C@H](C(=O)NCCCCCN)[C@H](c3cccc(OCCO)c3)N2C1=O | 0.6 | 1.6 | -0.0253 | 0.506 | 1.14 | 2.15 | 1.08 | -0.992 (inactive) | 0.877 | 0.161 | 1.28 | -0.465 (inactive) | -2.09 (inactive) | 0.371 (inactive) | 2.15 | -0.291 (inactive) | 0.231 | -0.0236 | 0.182 | -0.0037
7 | CC(C)(C)OC(=O)CC[C@@]12N=C(c3ccc(OCCCO)cc3)O[C@@H]1c1ccccc1N(CCS(=O)(=O)c1ccccc1)C2=O | 0.742 | 0.066 | -0.0174 | -0.366 | 0.893 | 0.729 | 1.11 | -2.9 (inactive) | 0.687 | 0.0302 | 1.07 | -0.0877 (inactive) | 0.326 (inactive) | 0.0825 (inactive) | 2.48 | 1.68 (inactive) | 0.193 | 0.427 | 0.784 | -0.0679
8 | C=CCOC(=O)[C@@H]1[C@H]2C(=O)O[C@H](c3ccccc3)[C@H](c3ccccc3)N2[C@H](c2ccc(OCCOC(=O)[C@@H]3C[C@@H]4C(=O)N[C@@H](Cc5ccccc5)C(=O)N4[C@@H]3c3ccc(O)cc3)cc2)[C@@]12C(=O)Nc1ccc(I)cc12 | -0.219 | 0.602 | -0.0944 | 0.302 | 0.825 | 0.612 | 1.14 | 1.42 (inactive) | 0.11 | 0.238 | 1.55 | 0.607 (inactive) | 1.18 (inactive) | 4.44 (inactive) | 2.06 | 1.37 (inactive) | -0.135 | 1.87 | 1.11 | -0.0828
9 | [N-]=[N+]=NCc1ccccc1[C@H]1OC(c2ccc(OCCCO)cc2)=N[C@@]1(Cc1ccccc1)C(=O)NCc1ccccc1 | -0.0101 | 0.742 | -0.0184 | 1.27 | 1.24 | 2.05 | 0.921 | -1.5 (inactive) | 0.513 | -0.331 | 1.48 | -1.9 (inactive) | -0.0354 (inactive) | 6.58 (inactive) | 2.86 | 0.84 (inactive) | 0.151 | 0.177 | 1.12 | 0.411
10 | COCCOC(=O)N1C(=O)[C@@]2(c3cc(C#CCCO)ccc31)[C@H](C(=O)Nc1nc3ccccc3s1)[C@H]1C(=O)O[C@H](c3ccccc3)[C@H](c3ccccc3)N1[C@@H]2c1ccc(OCCO)cc1 | -0.221 | 0.787 | -0.0824 | 0.871 | 1.19 | 0.991 | 1.07 | 1.2 (inactive) | 0.464 | 0.0176 | 1.54 | 1.58 (inactive) | 1.09 (inactive) | 2.02 (inactive) | 1.89 | 0.176 (inactive) | 0.0444 | 0.874 | 1.1 | 0.0848
